Results from doi:10.1101/2023.07.10.548322.

These sequences were tested against alpha-synuclein (aSyn) WT (human, UniProt P37840 1-140) (assay: RNA Bind-n-Seq). Settings: ssRNA.
GUGGAUGGCGGG was tested, and the binding signal was 49.1 enrichment score. For GAGGUGGAGGGU, the binding signal was 57.4 enrichment score. With GGGGGGAUUGGG the binding signal was 57.4 enrichment score. GCGGGAUGGGGG gave a binding signal of 43.8 enrichment score. Sequence GGGGUGGUGUUG has a binding signal of 46.4 enrichment score. GGCGGGCGGAGG gave a binding signal of 49.1 enrichment score. GUGGGGAGGAAG was tested, and the binding signal was 46.4 enrichment score. GCGGGCAGGUGG was tested, and the binding signal was 43.8 enrichment score. In the case of GAGGUGGUAGGG, the binding signal was 57.4 enrichment score. GGGGGUGGCAGA was tested, and the binding signal was 43.8 enrichment score. Sequence GGUUGGGAGCGG has a binding signal of 43.8 enrichment score. For GUGUGGCGGAGG, the binding signal was 46.4 enrichment score. Work on GCGGGGGGGCUG yielded a binding signal of 43.8 enrichment score. GGGGGUGGUGUU gave a binding signal of 49.1 enrichment score. Work on UGGGUGGGAAGG yielded a binding signal of 43.8 enrichment score. With GGAGGAGGCGGU the binding signal was 41.1 enrichment score. UGUGGGCGGGAG showed a binding signal of 54.6 enrichment score. For UGGGGGAUGGAG, the binding signal was 41.1 enrichment score. AUGGGAGUGGGG was tested, and the binding signal was 43.8 enrichment score. Work on UGGGGGAUGAGG yielded a binding signal of 46.4 enrichment score. In the case of GGGUGGGCGGAU, the binding signal was 43.8 enrichment score. With GGCGAAGGGAGG the binding signal was 49.1 enrichment score. In the case of AGGGGUUUUGGG, the binding signal was 43.8 enrichment score. Sequence GCGGGGUUAGGG has a binding signal of 49.1 enrichment score. With CGUGGGGAGUGG the binding signal was 41.1 enrichment score. Work on GGAGGUAGGGAG yielded a binding signal of 43.8 enrichment score. GUGGGGAAGGGU showed a binding signal of 49.1 enrichment score. Work on CGGAGGUGGGUG yielded a binding signal of 41.1 enrichment score. In the case of UGGGGUGGGAGU, the binding signal was 46.4 enrichment score. GUGUGGGGGCAG was tested, and the binding signal was 43.8 enrichment score. With GGGUGGGCGGGG the binding signal was 96 enrichment score. With GGGGUGAGGUGU the binding signal was 41.1 enrichment score. Work on GGAGGUGGUGGA yielded a binding signal of 46.4 enrichment score.
